± gives the standard deviation of the averaged measurements.
System: FaDu
Experiment: mitochondrial oxygen consumption rate normalised to cell number, Z score vs plate DMSO wells; higher = higher oxygen consumption (negative = OCR reduction)
Details: treatment time 24 h, assay medium: 5 mM glucose, 5 mM pyruvate, 4 mM glutamine
Method: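 Secondary screen: FaDu cells were incubated 24 h with the top 130 primary hits at 0.08, 0.4, 2 or 10 uM. Mitochondrial-specific OCR (basal minus antimycin A) was measured on a Seahorse XF96 in medium with 5 mM glucose, 5 mM pyruvate and 4 mM glutamine and normalised to Hoechst cell number. OCR score = (OCR - mean of plate DMSO wells) / SD of plate DMSO wells. Three repeats.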
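Further: compound exposure in DMEM (4 mM L-glutamine, 5 mM glucose), antimycin A injected at 2 µM after the basal reading and its residual OCR subtracted from basal.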

Row | Structure (SMILES) | mitochondrial oxygen consumption rate normalised (0.08 µM) | mitochondrial oxygen consumption rate normalised (0.4 µM) | mitochondrial oxygen consumption rate normalised (2 µM) | mitochondrial oxygen consumption rate normalised (10 µM)
1 | CO[C@H]1C[C@H](O[C@H]2[C@H](C)O[C@@H](O[C@@H]3/C(C)=C/C[C@@H]4C[C@@H](C[C@]5(C=C[C@H](C)[C@@H](C6CCCCC6)O5)O4)OC(=O)[C@@H]4C=C(C)[C@@H](O)[C@H]5OC/C(=C\C=C\[C@@H]3C)[C@]54O)C[C@@H]2OC)O[C@@H](C)[C@@H]1O | 0.113 ± 1.2 | 1.33 ± 0.39 | -0.504 ± 1.2 | -2.82 ± 1.1
2 | CC(=O)[C@H]1CC[C@H]2[C@@H]3CCC4=CC(=O)CC[C@]4(C)[C@H]3CC[C@]12C | -0.339 ± 1.3 | 0.321 ± 0.92 | -0.631 ± 1.3 | -1.18 ± 0.26
3 | Cc1ccc2c(Br)cc(Br)c(OC(=O)c3ccccc3)c2n1 | 1.43 ± 0.79 | 0.324 ± 0.71 | -3.89 ± 1.2 | -4.73 ± 1.5
4 | CC(C(O)c1ccc(O)cc1)N1CCC(Cc2ccccc2)CC1 (stereo not given) | 0.382 ± 1.5 | 0.565 ± 0.59 | -0.938 ± 1.3 | 0.802 ± 0.91
5 | CCc1c2c(nc3ccc(OC(=O)N4CCC(N5CCCCC5)CC4)cc13)-c1cc3c(c(=O)n1C2)COC(=O)[C@]3(O)CC | 0.871 ± 0.77 | 1.67 ± 1.4 | 1.27 ± 0.31 | -4.72 ± 1
6 | Nc1c2ccccc2nc2ccccc12 | -1.04 ± 0.95 | -0.393 ± 0.47 | -2.4 ± 0.075 | -9.41 ± 0.65
7 | N[C@@H](Cc1ccc(O)c(O)c1)C(=O)O | 0.0621 ± 1.8 | 0.345 ± 0.69 | 1.31 ± 0.9 | 0.522 ± 2
8 | COc1c2occc2cc2ccc(=O)oc12 | -0.411 ± 1.2 | 0.146 ± 0.75 | -0.807 ± 2.3 | -1.8 ± 2.2
9 | N=C(N)c1ccc(OCCCCCOc2ccc(C(=N)N)cc2)cc1 | 0.754 ± 1.1 | -0.0335 ± 0.92 | -2.03 ± 2.2 | -6.65 ± 1.6
10 | Nc1ncn([C@@H]2O[C@H](CO)[C@@H](O)[C@H]2O)c(=O)n1 | -0.369 ± 1.5 | 1.15 ± 0.3 | -1.48 ± 1.4 | -2.3 ± 1.5

Reference: the supplement of paper PMC4962491
